HT1080-NT tox = kills 2HG-producing HT-1080-NT fibrosarcoma cells; Potency, µM (highest dose often 46.1 µM), without a hit: at the highest dose activity, negative = less viability, actives largely listed as cytotoxic; hit rate 1.6% among 360,000; HT-1080-NT fibrosarcoma viability, CellTiter-Glo ATP luminescence, 48 h;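 note: NT is the 2HG producing partner of a matched IDH1 knockdown line; potency is the fitted concentration of half-maximal effect; 0% = DMSO-treated cells and -100% = media-only wells without cells; nearly all actives have a fitted effect of over 55% in size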
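Luminescent CellTiter-Glo readout after 48 hours of compound exposure at 37 degrees C defined viability of HT-1080-NT cells. Activity was normalized to DMSO wells and cell-free media wells; concentration-response curves were fitted and assigned curve classes.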
TDP1 cell CPT = DT40-hTDP1 cell growth loss with CPT; chicken DT40 Tdp1-/-;hTDP1 cells + 20 nM CPT, ATP luminescence, 48 h; Potency, µM (highest dose often 46.2 µM), for inactives: at the highest dose activity change, negative = growth inhibition, usual class: inhibitors; hit rate 12% among 420,000; AID 686979; note: potency is the fitted concentration of half-maximal effect; nearly all actives have a fitted effect of over 55% in size
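Chicken DT40 Tdp1-/- cells complemented with human TDP1, 400 cells/well, exposed to compounds plus 20 nM camptothecin for at least 48 h at 37 C; viability read as ATP content by CellTiter-Glo luminescence.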
TDP1 cell noCPT = qHTS for Inhibitors of human tyrosyl-DNA phosphodiesterase 1 (TDP1): qHTS in cells in absence of CPT | Potency, µM (doses to about 46.2 µM), for inactives: top-dose activity change, negative = growth inhibition, hits mostly inhibitors | hit rate 15% among 420,000 | DT40 Tdp1-/- hTDP1 cells, no CPT, ATP luminescence, 48 h; note: potency is the fitted concentration of half-maximal effect; nearly all actives have a fitted effect of over 55% in size
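Growth of hTDP1-complemented DT40 Tdp1-knockout cells is measured by ATP luminescence after at least 48 hr compound exposure at 37 °C, with DMSO substituting for the 20 nM CPT used in the parallel screen.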
IL-1B inflam inh = inflammasome signaling inhibition, IL-1 beta readout; THP-1 LPS/ATP IL-1B secretion, AlphaLISA, 16 h; stronger effect = lower value; activity change, % at 57.5 µM; hit rate 4.7% among 360,000; in the data active = activity change below about -50%; inconclusive = mostly about -30% to -49%
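Secreted IL-1B measured by AlphaLISA bead assay after 16 h compound exposure of THP-1 cells; compounds (final up to 57.5 uM) added 1 h before LPS (250 ng/mL) and ATP (1.25 mM) stimulation; lower signal means less secretion.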
HT1080 IDH1KD tx = kills HT-1080 cells with IDH1 knockdown; hit rate 2% among 360,000; AID 686971; HT-1080 IDH1 knockdown viability, ATP luminescence, 48 h; Potency, µM (highest dose often 46.1 µM), for the others: top-dose activity, negative = toxicity, most hits filed as cytotoxic;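 note: potency is the fitted concentration of half-maximal effect; 0% = DMSO wells and -100% = cell-free medium wells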
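Luminescent ATP read-out (CellTiter-Glo, 10 min at room temperature) after 48 h compound exposure at 37 °C gave viability of IDH1-knockdown HT-1080 cells. Activity was normalised to DMSO and cell-free wells, then fitted as concentration-response curves.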
ALOX12 inh = inhibitors of human 12S-lipoxygenase ALOX12. P18054. purified 12hLO, xylenol orange hydroperoxide absorbance. Potency, µM (doses to about 108 µM), for the others: at the highest dose activity change, negative = inhibition, most hits filed as inhibitors. hit rate 1.1% among 580,000. AID 1671190; note: potency is the fitted concentration of half-maximal effect
Target sequence (P18054 whole entry, looked up): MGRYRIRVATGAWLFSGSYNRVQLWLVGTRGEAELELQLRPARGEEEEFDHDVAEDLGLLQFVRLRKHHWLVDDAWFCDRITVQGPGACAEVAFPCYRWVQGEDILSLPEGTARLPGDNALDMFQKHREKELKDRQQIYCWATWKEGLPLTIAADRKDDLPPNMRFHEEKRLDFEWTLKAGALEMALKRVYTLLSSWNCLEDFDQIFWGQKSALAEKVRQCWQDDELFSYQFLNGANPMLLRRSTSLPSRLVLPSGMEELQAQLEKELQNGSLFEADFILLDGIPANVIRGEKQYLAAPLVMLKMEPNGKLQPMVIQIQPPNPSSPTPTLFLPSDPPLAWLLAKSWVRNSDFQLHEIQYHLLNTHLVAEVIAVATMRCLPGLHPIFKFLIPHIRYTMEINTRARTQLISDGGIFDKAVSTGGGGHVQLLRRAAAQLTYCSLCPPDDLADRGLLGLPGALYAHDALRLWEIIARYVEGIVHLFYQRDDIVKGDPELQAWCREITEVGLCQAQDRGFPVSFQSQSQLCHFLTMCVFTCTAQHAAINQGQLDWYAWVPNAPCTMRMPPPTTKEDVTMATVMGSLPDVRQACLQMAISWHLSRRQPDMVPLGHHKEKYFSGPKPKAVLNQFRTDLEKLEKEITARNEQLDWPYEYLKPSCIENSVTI
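Purified human 12hLO at 150 nM in 25 mM Hepes, 0.01% Triton X-100, pH 7.0, preincubated 15 min at room temperature with compound. Reaction started with 40 uM arachidonic acid, 30 min at room temperature. Hydroperoxide measured by Fe-xylenol orange, 573/405 nm absorbance ratio.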
Numbers without * were called inactive; ? = inconclusive; . = not tested or not shown; [ ] = remark or other dose. This excerpt belongs to a sample that is enriched for hits. Unless noted, calls come from the whole dose curve; as a rule, active = well fitted curve in the direction sought with a large enough effect; inconclusive = small, poorly fitted or top-dose-only effect, or another doubt; inactive = no such curve, though single readings can be large; an effect the other way counts as inactive or inconclusive. Unless noted, % is set by controls: 0 for no effect and ±100 for the full control effect.

SMILES	HT1080-NT tox	TDP1 cell CPT	TDP1 cell noCPT	IL-1B inflam inh	HT1080 IDH1KD tx	ALOX12 inh
COCCN(CCOC)C(=O)c1cc(-c2ccc(C)cc2)nc2ccccc12	.	.	.	.	.	9%
Clc1ccc(-c2noc(CCc3nc4ccccc4[nH]3)n2)cc1	.	.	.	.	.	15%
S=C(NCCc1ccc(Cl)cc1Cl)NC1CCCCC1	.	.	.	.	.	18µM*
Cc1ccc(S(=O)(=O)N2C[C@H]3n4c(=O)ccc(=O)n4C[C@H](OC(=O)Nc4cccs4)[C@@]3(O)C2)cc1	?	?	?	-79*	-30%	?
COC(=O)C(NC(=O)CCc1c(C)nc2c(c(C)nn2-c2ccccc2)c1C)C(C)C (stereo not drawn)	0%	16µM*	16µM*	31	-5%	8%
COc1ccc(C(=O)O/N=C(\N)Cc2ccc(Cl)cc2)cc1OC	15µM*	16µM*	21µM*	-54*	?	0%
CC(=O)c1ccc(Nc2nc(C(N)Cc3ccc(C(F)(F)F)cc3)cs2)cc1 (stereo not drawn)	?	15µM*	16µM*	?	?	-16%
NS(=O)(=O)c1ccc(NC(=O)Nc2ccc(Cl)cc2)cc1	-6%	-7%	16µM*	-17	-5%	-7%
NS(=O)(=O)c1ccc(N/N=C/c2ccc(F)cc2)c([N+](=O)[O-])c1	.	.	.	.	.	-6%
CCNC(=O)C1(C)CCN(Cc2cccc(Oc3ccccc3)c2)C1 (stereo not drawn)	-23%	?	16µM*	1	?	-24%
Cc1nn(C)c(C)c1CCC(=O)N1C[C@@H](Oc2cccnc2)C[C@H]1C(=O)NC1CC1	.	.	.	.	.	20%
O=C(Nc1ccc(Oc2ccccc2)cc1)C1CCN(c2c3c(nc4ncnn24)CCC3)CC1	-26%	15µM*	18µM*	-91*	-9%	7%
Cc1ccccc1NS(=O)(=O)c1ccc(C(=O)NCC(c2ccco2)N2CCCCC2)cc1 (stereo not drawn)	-5%	?	23µM*	-13	-11%	-9%
CCOC(=O)c1cccc(NC(=O)c2ccc(-n3cnc(NC(=O)C(C)C)c3)cc2)c1	.	.	.	.	.	-21%
COc1ccccc1-c1nc(C#N)c(N2CCN(C(=O)c3ccco3)CC2)o1	3%	6%	4%	9	1%	-9%
COc1ccccc1CCNC(=O)Cc1c(C)c2cc3c(C(C)(C)C)coc3c(C)c2oc1=O	.	26µM*	21µM*	.	.	-23%
O=c1c2ccccc2nc(COc2ccccc2)n1/N=C/c1ccc(O)c(O)c1	4%	15µM*	10µM*	-27	-12%	3.5µM*
CC(C)Cc1nc2oc3c(NCC4CCCO4)ncnc3c2c2c1CCC2 (stereo not drawn)	7%	13µM*	18µM*	-27	-1%	-3%
Cc1ccc(C2NC(c3ccc4c(c3)OCO4)=CC(c3cc(Br)ccc3O)N2)cc1 (stereo not drawn)	.	7.9µM*	4.5µM*	.	.	.
NC(=O)c1cccc(-c2ccnc3c2CC(C(=O)Nc2cccc(Oc4ccccc4)c2)O3)c1 (stereo not drawn)	?	?	?	-11	23µM*	.
Cc1ccc(N2CC(C(=O)Nc3c(C)nn(C)c3C)CC2=O)cc1 (stereo not drawn)	.	.	.	.	.	1%
COc1cc(NC(=O)CC(C)n2nc(C)cc2C)cc(OC)c1 (stereo not drawn)	.	-2%	-29%	.	.	-1%
O=c1oc(-c2ccc([N+](=O)[O-])cc2)nc2ccc(O)cc12	0%	-2%	-16%	-68*	-3%	-7%
Cc1ccc(C)c(Nc2nnc(-c3ccc(C)c(S(=O)(=O)N4CCN(C)CC4)c3)c3ccccc23)c1	.	?	23µM*	.	.	-24%
Cc1coc(NC(=O)CSc2nc(-c3ccc(Cl)cc3)cc(C(F)(F)F)c2C#N)n1	?	21µM*	?	43	-24%	0%
SMILES	HT1080-NT tox	TDP1 cell CPT	TDP1 cell noCPT	IL-1B inflam inh	HT1080 IDH1KD tx	ALOX12 inh
CC(C)(C)c1ccc(OCCSc2nc(-c3cccs3)nc3cc(=O)[nH]n23)cc1	.	18µM*	?	.	.	-18%
Cc1cc(C)cc(N2CCn3c2nc2c3c(=O)n(CCCc3ccccc3)c(=O)n2C)c1	.	-1%	-7%	.	.	-1%
COc1cc2ncnc(NCc3ccccc3F)c2cc1OC	11%	?	?	-21	3%	0%
N#Cc1c(F)cccc1NCC12CC3CC(CC(C3)C1)C2	.	.	.	.	.	-27%
CCOC(=O)c1c(NC(=O)c2cc(OCC)c(OCC)c(OCC)c2)sc2c1CCCCC2	.	?	23µM*	.	.	0%
CC(C)CNS(=O)(=O)c1cc(C(=O)N2CC(C)OC(C)C2)c(Cl)cc1Cl (stereo not drawn)	12%	?	23µM*	-1	-4%	0%[57.4 µM]
CCC(=O)NCC(c1cccs1)N(C)C (stereo not drawn)	.	.	.	.	.	42%
COc1ccc(C2C(C(C)=O)=C(O)C(=O)N2c2ccc(C)cc2)cc1 (stereo not drawn)	-2%	-12%	3%	0	3%	?
Cc1ccccc1NC(=O)NCC1CCN(c2ccc(S(=O)(=O)N3CCOCC3)cc2)CC1	-16%	23µM*	21µM*	-9	-2%	1%
Cc1ccc2nc(C)c3c(c2c1)N(c1ccc(F)cc1)CC3	21µM*	10µM*	?	.	15µM*	?
CC(C)OCCCNC(=O)c1c2c(nc3ccccc13)C(=O)N(C1CCCCC1)C2	.	-22%	-23%	.	.	-2%
O=C(O)CCC(=O)N1Cc2ccccc2CC2(CCN(Cc3cccnc3)C2)C1 (stereo not drawn)	.	.	.	.	.	8%[6.33 µM]
COc1ccc(Nc2ncnc3ccc(Br)cc23)cc1OC	-16%	18µM*	?	-14	-10%	.
Cc1nc(C2CC(O)C2)cc(N(C)Cc2cnc3ccccc3c2)n1 (stereo not drawn)	.	.	.	.	.	25%
O=[N+]([O-])c1ccc2c(c1)-c1ccccc1C2O (stereo not drawn)	19%	?	13µM*	?	9%	7.1µM*
CC(=O)Nc1ccc(N=Cc2c(O)c3ccccc3oc2=O)cc1	0%	21µM*	-11%	-5	-5%	-10%
N#C/C(=C/c1ccccc1[N+](=O)[O-])c1nc(C2CC2)cs1	-4%	-2%	-119%	?	2%	-18%
